± gives the standard deviation.
system: MILI (PIWIL2) piRISC loaded with L1MC piRNA (26 nt); assay: pre-steady-state target cleavage rate (min^-1); guide: L1MC piRNA 5'p-UAACUAAAUACUAUGCAAGCUGUAGG; MIWI and MILI are mouse PIWI proteins and EfPiwi is from a freshwater sponge; tags in brackets are library labels; higher = faster piRNA-guided slicing of the target; conditions: auxiliary factor: 500 nM mouse GTSF1
Experimental: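 Cleave-'n-Seq: a library of target RNAs (target site embedded in constant flanks, ACAGCATTCCGCGTTAGTGATATCCG... 5' flank; DNA-blocked outside the site) at 0.1 nM was incubated with 1 nM active mouse MILI or MIWI piRISC (synthetic 5'-monophosphorylated piRNA guide) with or without 500 nM mouse GTSF1 at 33 °C for 1 min to 16 h. Uncleaved targets were sequenced and normalised to non-target controls, and the pooled three trials were fitted to a burst-and-steady-state model to give the pre-steady-state cleavage rate (min^-1; k3 is constrained to at most 1e-4). Sequence is the target site only; target names encode pairing extent (gX:gY) and contiguous / 1-mismatch / 2-mismatch / bulge geometry. Fits with R² ≤ 0 are excluded.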

Sequence | pre-steady-state target cleavage rate
UCCUGGAACAGCUUGGUUAGUAUUUAGUAA | 0.188 ± 0.035
UCCUGGAACAGCUUGCAUAGUGUUUAGUUA | 0.146 ± 0.018
UCCUGGUACAGCUUGCAUAGUAUUUAGUCUA | 0.0602 ± 0.024
UCCUGGUACAGCAACCAUAGUAUUUAGUUA | 0.286 ± 0.042
UCCUGGUACCGCUUGCAUAGUAUUUAGUUA | 0.293 ± 0.037
UCCUGCUUCAGCUUGCAUAGUAUUUUCAAA | 0.0882 ± 0.022
UCCUGGAUCAGCUUGCUAGUAUUUAGUUA | 0.0105 ± 0.0043
UCCUGGAUCAGACUUGCAUAGUAUUUAGUUA | 0.254 ± 0.015
UCCUGGAACAGGUUGCAUAGUUUUUAGUUA | 0.0335 ± 0.0065
UCCUGGAACAGUCUUGCAUAGUAUUUAGUUA | 0.26 ± 0.018
UCCUGGAUCAGCUUGCAUAGCUAUUUAGUUA | 0.00402 ± 0.004
UCCUGGAUGUCGAACCCAUAGUAUUUAGUUA | 0.0032 ± 0.0019
UCCUGGAACAGCUUGCAUAGUAUUUACUUA | 0.0894 ± 0.017
UCCUGGAACAGCUUGCAUAGUAUUUACGUUA | 0.204 ± 0.027
UCCUGCUUCAGCAUGCAUAGUAUUUAGUUA | 0.291 ± 0.015
UCCUGGAUGAUGCUUGCAUAGUAUUUAGUUA | 0.228 ± 0.023
UCCUGGAUCAGCUUGCCUAGUAUUUAGUUA | 0.234 ± 0.015
UCCUCCUACAGCUUGUCAUAGUAUUUAGUUA | 0.258 ± 0.015
UCCUGGAUCAGCUAGCAUAGUAUUAAGUUA | 0.247 ± 0.019
UCCUGGAUCAGCUUGCACAGUAUUUAGUUA | 0.157 ± 0.015
UCCUGGAUGUCCUUGCAUAGUACUUAGUUA | 0.0548 ± 0.01

same assay, conditions: auxiliary factor: none (no GTSF1)

Sequence | pre-steady-state target cleavage rate
UCCUGGAACAGCUUGGUUAGUAUUUAGUAA | 0.00709 ± 0.0024
UCCUGGAACAGCUUGCAUAGUGUUUAGUUA | 0.00335 ± 0.0028
UCCUGGUACAGCUUGCAUAGUAUUUAGUCUA | 0.00783 ± 0.0041
UCCUGGUACAGCAACCAUAGUAUUUAGUUA | 0.00442 ± 0.0027
UCCUGGUACCGCUUGCAUAGUAUUUAGUUA | 0.0123 ± 0.0052
UCCUGGAUCAGCUUGCUAGUAUUUAGUUA | 0.00365 ± 0.0022
UCCUGGAUCAGACUUGCAUAGUAUUUAGUUA | 0.00843 ± 0.0023
UCCUGGAACAGGUUGCAUAGUUUUUAGUUA | 0.00467 ± 0.0021
UCCUGGAACAGUCUUGCAUAGUAUUUAGUUA | 0.00993 ± 0.0026
UCCUGGAUGUCGAACCCAUAGUAUUUAGUUA | 0.00424 ± 0.0023
UCCUGGAACAGCUUGCAUAGUAUUUACUUA | 0.003 ± 0.0029
UCCUGGAACAGCUUGCAUAGUAUUUACGUUA | 0.00654 ± 0.0028
UCCUGCUUCAGCAUGCAUAGUAUUUAGUUA | 0.0121 ± 0.0034
UCCUGGAUGAUGCUUGCAUAGUAUUUAGUUA | 0.00923 ± 0.0034
UCCUGGAUCAGCUUGCCUAGUAUUUAGUUA | 0.00686 ± 0.0022
UCCUCCUACAGCUUGUCAUAGUAUUUAGUUA | 0.00407 ± 0.0019
UCCUGGAUCAGCUAGCAUAGUAUUAAGUUA | 0.00556 ± 0.0019
UCCUGGAUCAGCUUGCACAGUAUUUAGUUA | 0.0116 ± 0.003
UCCUGGAUGUCCUUGCAUAGUACUUAGUUA | 0.00401 ± 0.0028

From the supplement of paper PMC10338343
